In all, about 69,000 compounds went through this assay and about 8,600 (12%) showed an effect of 50% or more. This excerpt belongs to a sample that is enriched for strong results.
What follows are compounds tested on Plasmodium berghei (assay: Screen against P. berghei liver stage (PbLuc), transformed with Luciferase, at 10uM). Conditions: tested at 10 uM.
Format: functional, HepG2
Compound `CCc1ncc(C(=O)N2CCCN(C3CCCC3)CC2)cn1` has an INHIBITION of 43.6%. `Cc1nccn1CCC(=O)N1CCCN(CCCc2ccccc2)CC1` gave an INHIBITION of 51.5%. For `Cc1ccc(C(=O)N2CCCC(N(C)C(=O)OC(C)(C)C)C2)o1` (centres undefined), the INHIBITION was 37.8%. Compound `Cc1ccc(N2CC[C@@H]3[C@@H](CO[C@H]3CNC(=O)c3ccco3)C2)nn1` has an INHIBITION of 57.1%. Compound `CCN(CC(C)C#N)C(=O)CNc1ccc(C(N)=O)c(C)c1` (centres undefined) has an INHIBITION of 92.5%. `CCn1nc2c(cc1=O)CN(Cc1nc(C)c(C)o1)CC2` gave an INHIBITION of -29.7%. `Cc1nc(C)n(CC2CCCN2Cc2nc(C)c3ccccc3n2)n1` (centres undefined) was tested, and the INHIBITION was 17.4%. Work on `Cc1cnn(CC2CCN(c3cc(C(C)C)nc4ccnn34)CC2)c1` yielded an INHIBITION of 21.2%. `COc1cc(OC)cc(C(=O)NCc2nn(C)c3c2COCC3)c1` gave an INHIBITION of 24.2%. With `Cc1cc(C)n(CC2CCCN2CC(=O)N(C)CCC#N)n1` (centres undefined) the INHIBITION was 36.1%. Work on `CC(C)NC(=O)NCc1ccc(C(=O)NC(C)Cn2cccn2)cc1` (centres undefined) yielded an INHIBITION of 3.73%. `Cc1ccc(C)c2c(O)cc(CN3CCC(=O)NCC3C)nc12` (centres undefined) gave an INHIBITION of 3.69%. Compound `O=C(CCn1cccc1)N1CCc2[nH]nc(COc3ccccc3)c2C1` has an INHIBITION of 34.7%. For `CC(C)c1nc(CN(C)Cc2ccc(O)c(C(=O)O)c2)cs1`, the INHIBITION was -14.1%. `CC(=O)Nc1ccc(Oc2ccc(CN3CCCC3)cc2F)cc1` showed an INHIBITION of 45.1%. Compound `c1ccc(N2CCOC3(CCCN(c4ncccn4)C3)C2)nc1` (centres undefined) has an INHIBITION of 76.5%. `O=C(c1ccc2c(c1)OCCO2)N1CCCC(n2ccnc2)C1` (centres undefined) gave an INHIBITION of 37.9%. `O=C(Nc1cccnc1)[C@H]1CO[C@H]2CCN(c3ncc(F)cn3)C[C@H]2C1` showed an INHIBITION of 25.4%. In the case of `CN1CCN(C=C2N=C(c3cc(-c4ccccc4F)n[nH]3)ON2)CC1`, the INHIBITION was 49.4%. In the case of `Cc1ncc(-c2ccncc2)c(C2CCN(C(=O)c3ccno3)CC2)n1`, the INHIBITION was 24.05%. `O=C1OCCN1C1CCN(Cc2cc3n(n2)CCCNC3)CC1` gave an INHIBITION of -78.3%. `Cc1nc2n(n1)CC(NCc1ccnc(-c3ccccc3)n1)CC2` (centres undefined) gave an INHIBITION of -15%. `COc1cc(C)c(S(=O)(=O)CC(=O)N(C)C2CC2)cc1OC` was tested, and the INHIBITION was 50.4%. Work on `Cn1ccnc1CN1CCN(Cc2noc(-c3ccccc3)n2)CC1` yielded an INHIBITION of 24.4%. In the case of `CN1C(=O)C(c2ccccc2)CC12CCN(CCOCCO)CC2` (centres undefined), the INHIBITION was -26.4%. For `COCc1cc(O)nc(C2CCCN(Cc3cccc(Cl)c3Cl)C2)n1` (centres undefined), the INHIBITION was 17.4%. Work on `Cc1nc(-c2ccsc2)ccc1C(=O)N(C)CC1CC1` yielded an INHIBITION of 27.7%. With `O=C1NCCN2CCN(C(=O)Nc3ccc(-c4ccccc4)cc3)CC12` (centres undefined) the INHIBITION was 18.6%. `Cn1cc(CN2C[C@@H]3COC[C@]3(COCC3CC3)C2)cn1` gave an INHIBITION of 33.1%. `CC[C@@H]1N(Cc2ccoc2)CCC[C@]12CCC(=O)N2CCOC` gave an INHIBITION of -11.2%. In the case of `CCc1c(C)nc2cc(C3CCN(Cc4cccc(F)c4)C3)nn2c1O` (centres undefined), the INHIBITION was 77.3%. With `CN(Cc1cccc(O)c1)C(=O)Nc1cccnc1N1CCCC1` the INHIBITION was 33.3%. Compound `CNc1nc(N2CCN(Cc3ccsc3)C(CCO)C2)nc2c1CCC2` (centres undefined) has an INHIBITION of 53.8%. Work on `c1ccc(N2CCC3(COCCN(c4ncccn4)C3)C2)nc1` (centres undefined) yielded an INHIBITION of 38.5%. `Cc1noc(CNC(=O)N2CCN(c3nc(C)c(C)s3)CC2)n1` showed an INHIBITION of 10.5%. For `Fc1ccc(CN2CCO[C@H]3[C@H](Oc4ccccn4)CC[C@@H]32)cc1`, the INHIBITION was 61.5%. `CCCOc1cccc(CNC(=O)CN2CCN(C)CC2C)c1` (centres undefined) gave an INHIBITION of 36.9%. With `N#Cc1ncn(CCC(=O)Nc2cc(Cl)ccc2Cl)n1` the INHIBITION was -22.1%. Work on `O=S(=O)(NCC1(c2cccs2)CCOCC1)c1cccnc1` yielded an INHIBITION of -115%. `COc1cc(C2(C(=O)NC3CCN(CC4CC4)CC3)CC2)ccc1C` gave an INHIBITION of 25.5%. `CCCOC(C)Cn1ccc2[nH]c(=O)c(C#N)cc2c1=O` (centres undefined) showed an INHIBITION of 71.8%. Compound `O=C(c1cnccn1)N1CCCC2(CCN(c3ncccn3)C2)C1` (centres undefined) has an INHIBITION of 9.63%. For `CC(C)CC(=O)N(C)CC(=O)Nc1ccc(Br)cn1`, the INHIBITION was 29.7%. For `O=C(NCC1CC1)C1CN(c2ncccn2)Cc2ccnn2C1` (centres undefined), the INHIBITION was 31.2%. `CC(NCc1ccccn1)c1cc2c(cc1Br)OCCO2` (centres undefined) was tested, and the INHIBITION was 47.4%. `CC(C)[C@H]1COC(=O)N1CC(=O)N(C)CCCn1cccn1` was tested, and the INHIBITION was 42.1%. Compound `O=C1CC(c2ccc3c(c2)OCO3)c2c(n3ccsc3nc2=O)N1` (centres undefined) has an INHIBITION of 5.85%. For `CCC(=O)N1CCc2nc3cc(OC)c(OC)cc3c(=O)n2CC1`, the INHIBITION was 59.1%. `C[C@@H]1CN(Cc2nc(Cc3ccccc3F)no2)C[C@H](C)O1` gave an INHIBITION of 3.93%. For `c1cncc(COC[C@@H]2CCC[C@@]23CNCCO3)c1`, the INHIBITION was 24%. `Cc1ccc(CN2CCN(CC(=O)Nc3ccc4nsnc4c3)CC2)o1` showed an INHIBITION of 46.1%. Compound `Cc1ccc(-n2cc(C(=O)NCc3nnc4n3CCCCC4)nn2)cc1` has an INHIBITION of -21.2%. Work on `O=C(NCCNc1cccnc1)C(c1cccnc1)N1CCCC1` (centres undefined) yielded an INHIBITION of -0.55%. Compound `CNC(=O)[C@H]1C[C@H]2OCC[C@H]2N(Cc2ccc(C)o2)C1` has an INHIBITION of 10.3%. With `Cc1noc(C)c1CN1C[C@@H](OCC(=O)N(C)C)[C@H]2OCCC[C@H]21` the INHIBITION was 74.8%. With `Nc1no[n+]([O-])c1C(=O)NCc1ccco1` the INHIBITION was 5.7%. Compound `CC(CO)Nc1ccc(-c2nc(Cc3ccc(F)cc3)no2)cn1` (centres undefined) has an INHIBITION of -37.6%. In the case of `CC(C)(C)OC(=O)N1CCCN1C(=O)c1cccc2cc[nH]c12`, the INHIBITION was 56.5%. `O=C(NCC1CCOCC1)[C@H]1C[C@@H]2CCN(Cc3ccncc3)C[C@@H]2O1` was tested, and the INHIBITION was 10%. `CCc1nnsc1C(=O)N1CCCC(n2ccnc2C(C)C)C1` (centres undefined) was tested, and the INHIBITION was 53.9%. `CNC(=O)CN1CCOCC2(CCCN(Cc3ccsc3)C2)C1` (centres undefined) showed an INHIBITION of -17.1%. `CCOCc1nn(C)c2c1CN(Cc1cccs1)CC2` was tested, and the INHIBITION was 32.1%. In the case of `O=C(C1CC1)N1CC2(CCN(CC3CC3)CC2)c2cc(F)ccc21`, the INHIBITION was -15.9%. Work on `Cc1ccc(CNCC2Cn3nnc(-c4cccc(F)c4)c3CO2)o1` (centres undefined) yielded an INHIBITION of 18.2%. `Cc1nnc(N2C[C@H](OCc3ccncc3)[C@H]3OCCC[C@H]32)s1` gave an INHIBITION of 19.5%. In the case of `Cc1cc(NCCC(=O)NC2CCCC2)nc(-c2ccncc2)n1`, the INHIBITION was 4.52%. For `CCCSc1nn(CCN(C)C)c2nc3sc(C)c(CC)c3c(=O)n12`, the INHIBITION was 88.1%. Compound `CN(C)C(=O)c1cc(-c2ccc(S(C)(=O)=O)cc2)c2cnn(C)c2n1` has an INHIBITION of 25.9%. With `CNCc1cc(F)ccc1Oc1ccc(F)cc1F` the INHIBITION was -13.7%.
